Experimental data reported in PubChem BioAssay (NCI).
About 79,000 compounds went through this panel and 15% of them were active in at least one assay; those are over-represented in the sample as a whole. The source made the active and inactive calls. Cut-off read from the data, not from the text of the source: active = growth inhibition above about 70%; inactive = the rest.

Assays:
[1] = NCI Yeast Anticancer Drug Screen. Data for the rad50 strain (AID 155);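 note: 0% = growth of vehicle-only cultures of the same strain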; details: S. cerevisiae rad50 strain growth inhibition; at 50.0 µM; active compounds read high
In short: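 Inhibition values express reduced yeast growth in compound-treated cultures relative to vehicle-treated controls.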

[2] = NCI Yeast Anticancer Drug Screen. Data for the mec2-1 strain (AID 157); details: S. cerevisiae mec2-1 strain, at 50.0 µM, active compounds read high
In short: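 Test agents were screened against the mec2-1 yeast strain, with defined DNA repair or cell cycle alteration. Growth was scored as inhibition against vehicle-only controls.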

[3] = NCI Yeast Anticancer Drug Screen. Data for the sgs1 mgt1 strain (AID 161);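 note: 0% = growth of cultures given vehicle only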; details: S. cerevisiae sgs1 mgt1 strain, at 50.0 µM, active compounds read high
In short: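 Inhibition of yeast growth, normalised to vehicle-treated controls, is reported for a strain bearing genetic alterations in DNA damage repair.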

[4] = NCI Yeast Anticancer Drug Screen. Data for the cln2 rad14 strain (AID 165);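 note: 0% = growth equal to vehicle treated cultures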; details: S. cerevisiae cln2 rad14 strain, at 50.0 µM, active compounds read high
In short: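 Growth of compound-exposed yeast (cln2 rad14 genotype) measured and expressed as inhibition relative to vehicle.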

[5] = NCI Yeast Anticancer Drug Screen. Data for the bub3 strain (AID 167); details: S. cerevisiae bub3 mutant strain, at 50.0 µM, active compounds read high
In short: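 Steps: expose the mutant yeast strain to compound; grow alongside vehicle-treated cultures; measure growth; express inhibition against the vehicle cultures.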

[6] = NCI Yeast Anticancer Drug Screen. Data for the mlh1 rad18 strain (AID 175); details: S. cerevisiae mlh1 rad18 strain growth inhibition; at 50.0 µM; active compounds read high
In short: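 In this whole-cell yeast screen, a strain with altered DNA damage repair is challenged with compound, and its growth is measured against matched vehicle-treated controls.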

Measured: growth inhibition

Cc1nc2ccc(Cl)cc2c(=O)[nH]1
inactive: [1] -6.35% | [2] -6.45% | [3] -8.65% | [4] -57.2% | [5] -16.2% | [6] 0.9%

N#CC1=C(N)NC(=O)C(C(N)=O)C1c1ccccc1Cl (configuration not stated)
inactive: [1] -16.6% | [2] -13.4% | [3] -12.1% | [4] -11.3% | [5] -11.4% | [6] -12.8%

CCO/C(O)=c1/s/c(=C(\C#N)c2nc3ccccc3[nH]2)n(-c2ccccc2)c1=N
inactive: [1] 11.6% | [2] 3.4% | [3] 2.3% | [4] -37.9% | [5] -20.4% | [6] -26.8%

CCOCCOC(=O)/C=C/c1ccccc1
inactive: [1] 17.6% | [2] -9.6% | [3] -4.35% | [4] -46.8% | [5] 8.15% | [6] -3.15%

CCCCN(CCCC)C1(c2ccccc2)OC(c2ccccc2)=CC1=O (configuration not stated)
inactive: [1] 1.45% | [2] 5.75% | [3] -0.55% | [4] -10.5% | [5] 2.8% | [6] 20.6%

C=CCc1ccc(OC(=O)Nc2ccc(S(=O)(=O)NC3CCCCC3)cc2)c(OC)c1
inactive: [1] 33.7% | [2] 8.85% | [3] 44.7% | [4] 33.1% | [5] 11.8% | [6] 44.4%

O=C(O)/C(=C\c1ccccc1Cl)S(=O)(=O)c1ccccc1
inactive: [1] -25.5% | [2] -6.45% | [3] -12.6% | [4] -0.35% | [5] -16% | [6] 15.1%

CCOc1ccc(NC(=O)C(=O)C(C(=O)c2ccc3ccccc3c2)C2OC(=O)c3ccccc32)cc1 (configuration not stated)
inactive: [1] 13.1% | [2] 3.45% | [3] -2.4% | [4] -17.6% | [5] 7.85% | [6] 6.8%

Cc1ccc(S(=O)(=O)N/N=C(\C(=O)Nc2cccc([N+](=O)[O-])c2)c2nc3ccc([N+](=O)[O-])cc3[nH]c2=O)cc1
inactive: [1] -3% | [2] -6% | [3] 3.65% | [4] 7.4% | [5] -3.1% | [6] 2.2%

O=C(O)C(CSC(c1ccccc1)(c1ccccc1)c1ccccc1)Nc1ccccc1[N+](=O)[O-] (configuration not stated)
active: [1] 99% | [2] 99.2% | [3] 99.4% | [4] 98% | [5] 98.3% | [6] 99.2%

Cn1/c(=N\N=C2\C=C3CCCCC3(C)CC2)sc2ccccc21 (configuration not stated)
inactive: [1] 12.7% | [2] 12.2% | [3] 22.9% | [4] 33.2% | [5] -8.8% | [6] 47.1%

O=C(N=C1SCCS1)Nc1cccc(Cl)c1
active: [1] 87%
inactive: [2] 5.7% | [3] 44% | [4] 11.3% | [5] 11.4% | [6] 37.2%

NC(=O)SCC(=O)Nc1ccc2cccc3c2c1CC3
inactive: [1] 66.2% | [2] 60.3% | [4] 61.6%
active: [3] 80% | [5] 74.3% | [6] 85.2%

Cc1cc(C)c2c(-c3ccccc3)cc(=O)[nH]c2c1
inactive: [1] -33% | [2] -16.1% | [3] -29.4% | [4] -3.55% | [5] -33.7% | [6] -51.1%

C[N+](C)(C)/N=C1\CC2CCC1C2 (configuration not stated)
inactive: [1] 18.3% | [2] -4.5% | [3] -5.55% | [4] 4.75% | [5] 1.9% | [6] 23.1%

CCCCCN1C(=O)N=NC1=S
inactive: [1] 4.65% | [2] 8.15% | [3] 19.2% | [4] 2.7% | [5] -13.8% | [6] -2.5%

COc1cc(/C=C/C=C2\CC/C(=C\C=C\c3ccc(O)c(OC)c3)C2=O)ccc1O
inactive: [1] 10.2% | [2] 18.4% | [3] 31.4% | [4] 37.7% | [5] 29.5% | [6] -9.1%

C/C=C/c1nc2c(c(=O)n(C)c(=O)n2C)n1C
inactive: [1] -8.05% | [2] -8.2% | [3] -6% | [4] -28.8% | [5] 0.95% | [6] 7%

CNS(=O)(=O)c1ccc(Br)cc1
inactive: [1] -15.9% | [2] -24.6% | [3] -9.85% | [4] -14.2% | [5] 3.35% | [6] -12.4%

O=C1c2ccccc2C(=O)N1c1ccc(C(F)(F)F)cc1[N+](=O)[O-]
inactive: [1] -1.25% | [2] 16.2% | [3] 19.7% | [4] -15.8% | [5] 14.5% | [6] 7.2%

N#CCCN(CCC#N)c1ccc(C(=O)NN)cc1
inactive: [1] -18.1% | [2] -15.9% | [3] -3.2% | [4] 25.2% | [5] -8.8% | [6] -5.3%

Cc1c(C(C)c2[nH]c3ccccc3c2C)[nH]c2ccccc12
inactive: [1] 8.1% | [2] 0.45% | [3] -11.6% | [4] 4.45% | [5] 17.4% | [6] -13.6%

Brc1ccc2c(c1)C1(c3cc(Br)ccc3-2)c2cc(Br)ccc2-c2ccc(Br)cc21
inactive: [1] 2.45% | [2] -5.9% | [3] -13.7% | [4] 22.7% | [5] 5.25% | [6] 3.95%

CC(=O)Nc1cc(Cl)cc2[nH]c(C)nc12
inactive: [1] 17.1% | [2] -3% | [3] -0.6% | [4] -0.25% | [5] 12.8% | [6] 37.4%

CCCCCCCCCCNC(=O)CCC(NC(=O)c1ccc(N(C)Cc2cnc3nc(N)nc(N)c3n2)cc1)C(=O)NCCCCCCCCCC (configuration not stated)
inactive: [1] 5.7% | [2] 3.35% | [3] -4.15% | [4] 6.1% | [5] -13.2% | [6] -3.65%

O=C(O)C(Br)C1(Br)c2ccccc2-c2ccccc21 (configuration not stated)
active: [1] 99.3% | [2] 99.7% | [3] 99.7% | [4] 95.4% | [5] 97.3% | [6] 99.6%

C=C(C)COc1c(C)c(C)c(OCC(C)C)c(C)c1C
inactive: [1] -4.35% | [2] 9.75% | [3] -0.75% | [4] -8.75% | [5] 3.2% | [6] -10.9%

COc1ccc2c(c1)CCCN2c1ccc(N=C(N)N)cc1
inactive: [1] 2.95% | [2] -6.35% | [3] -1.75% | [4] -17.8% | [5] 27.9% | [6] 16.5%

CC1=NN(c2ccccc2)C(N)C1 (configuration not stated)
inactive: [1] 17.7% | [2] 17.7% | [3] 23.3% | [4] 11.5% | [5] 25.4% | [6] 13.2%

CCOC(=O)c1ccccc1S(=O)(=O)c1ccccc1C(=O)OCC
inactive: [1] 1.4% | [2] 16.9% | [3] 9.85% | [4] 11.2% | [5] 5.2% | [6] 10.4%

NCC(c1ccccc1)C1CCCCC1 (configuration not stated)
inactive: [1] 13.2% | [2] -2.35% | [3] 5.05% | [4] -7.5% | [5] -3.9% | [6] 15%

CSC(=NCCN=C(NS(=O)(=O)c1ccc(Cl)cc1)SC)NS(=O)(=O)c1ccc(Cl)cc1
inactive: [1] 5.95% | [2] -5.3% | [3] 7.15% | [4] 1.5% | [5] 4.15% | [6] 5.8%

CCCCCC(C)(O)CC(C)(C)C (configuration not stated)
inactive: [1] -3.15% | [2] 5.75% | [3] 0.55% | [4] -7.95% | [5] 2.2% | [6] 34.8%

C=C1CC[C@@H]2C(C)(C)CCC[C@@]2(C)[C@@H]1Cc1cc(O)ccc1O
active: [1] 86.8% | [2] 88.6% | [3] 87% | [4] 87.2% | [5] 87.9% | [6] 87.5%

CCCCn1cnc2c(SCc3ccc(Cl)cc3Cl)nc(N)nc21
inactive: [1] 1.15% | [2] 25.2% | [3] 7.35% | [4] 21.2% | [5] 15.3% | [6] -8.2%

COc1ccc(C2Nc3cc(Cl)ccc3NC3=C2C(=O)CC(C)(C)C3)cc1 (configuration not stated)
inactive: [1] 52.5% | [2] 30.9% | [3] 41.2% | [4] 28.6% | [5] 40.3% | [6] 54.3%

O=C(CCl)Nc1ccc(O)c2ccccc12
inactive: [1] 14.8% | [2] 4.65% | [3] 7.45% | [4] 9.95% | [5] 5.85% | [6] 36.8%
